PvdQ acylase = blocks Pseudomonas aeruginosa PvdQ acylase activity; 340,000 compounds, 0.063% hits; inhibition, % at 10 µM; purified PvdQ acylase, fluorescence plate reader; AID 488965; in the data active means inhibition above about 30%, passing the limit was not always enough;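 further: 0% = vehicle neutral wells and 100% = reference inhibitor wells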
Mot1-301 SUMO = blocks SUMOylation pathway, rescuing yeast Mot1-301 growth | S. cerevisiae Mot1-301 growth rescue, ATP luminescence, 38.5C; percent above DMSO median, 100 means doubled | growth rescue, % at 18.8 µM | 320,000 compounds, 1% hits | AID 2716;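 active means every valid replicate shows activation above 250% relative to neutral control wells; inactive means the rest, any valid replicate at or below 250%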;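 further: OY570 slx delta 5 strain wells were the positive control but not used for scaling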
p-CIP stab down = p/CIP protein destabilization | F442A p/CIP-EGFP cells, EGFP fluorescence, 16 h | decrease of EGFP signal, % at 10 µM | 290,000 compounds, 0.01% hits;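 active means EGFP signal decrease of at least 30% at 10 µM or well 3 SD below plate mean, unless failing retest; inactive means the rest, including hits failing retest or dose response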
HDAC3 inhib = human HDAC3 inhibition. O15379. recombinant HDAC3, fluorogenic peptide/trypsin coupled, fluorescence. inhibition, % at 8.3 µM. 320,000 compounds, 0.15% hits. AID 2718; in the data active means inhibition above about 26%, passing the limit was not always enough
Target sequence (O15379 whole entry, looked up): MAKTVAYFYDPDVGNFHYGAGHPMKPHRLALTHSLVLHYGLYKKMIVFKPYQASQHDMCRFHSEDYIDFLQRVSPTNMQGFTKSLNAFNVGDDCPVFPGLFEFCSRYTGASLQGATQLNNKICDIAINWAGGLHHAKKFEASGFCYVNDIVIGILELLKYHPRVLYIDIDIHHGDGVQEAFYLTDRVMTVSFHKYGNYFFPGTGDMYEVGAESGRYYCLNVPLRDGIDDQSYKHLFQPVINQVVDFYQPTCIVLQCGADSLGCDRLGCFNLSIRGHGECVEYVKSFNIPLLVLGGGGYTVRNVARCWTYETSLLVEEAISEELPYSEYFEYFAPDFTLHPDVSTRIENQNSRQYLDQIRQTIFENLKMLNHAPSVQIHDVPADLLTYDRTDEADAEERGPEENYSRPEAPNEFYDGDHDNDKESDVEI
JMJD2C inh = blocks human GASC-1 demethylase activity | Q9H3R0 | GST-JMJD2C(1-420) H3K9me3 demethylation, DELFIA europium | inhibition, % at 2.35 µM | 330,000 compounds, 0.069% hits | AID 2099;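 active means more than half of a compound's replicate wells show inhibition beyond 50%, single wells judged on their own value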;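 further: signal counts dimethyl H3K9 product captured on neutravidin plate; 0% = median of DMSO wells and 100% = 0.3 times that DMSO median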
PHOSPHO1 block = inhibitors of human PHOSPHO1 phosphatase | recombinant PHOSPHO1, absorbance phosphatase assay | inhibition, % at 13.3 µM | 290,000 compounds, 1.1% hits | AID 1565; in the data active means inhibition above about 60%
Target sequence (Q8TCT1 whole entry, looked up): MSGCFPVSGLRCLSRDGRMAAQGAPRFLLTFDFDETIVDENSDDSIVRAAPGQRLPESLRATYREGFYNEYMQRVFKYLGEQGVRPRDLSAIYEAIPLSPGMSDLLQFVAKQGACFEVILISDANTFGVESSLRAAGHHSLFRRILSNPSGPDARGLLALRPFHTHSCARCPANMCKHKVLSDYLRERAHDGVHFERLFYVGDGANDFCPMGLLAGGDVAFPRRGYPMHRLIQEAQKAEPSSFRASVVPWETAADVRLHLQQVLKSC
Starred values were filed as active, the others as inactive; ? = inconclusive; nt = no result given; ! = not confirmed by another sample. Shown are actives, neighbours in structure and some others; about 2.2% of the full set was active somewhere.

SMILES | PvdQ acylase | Mot1-301 SUMO | p-CIP stab down | HDAC3 inhib | JMJD2C inh | PHOSPHO1 block
COc1cccc(/C=N/n2c(C)nc3ccccc32)c1OC | -12.3 | 105.8 | -0.4 | 3.6 | -2.7 | -3.2
CCCNCC1C(Oc2ccc(Cl)cc2)C(=O)N1c1ccccc1C (centres undefined) | -8.4 | 54.9 | -5.7 | 2.0 | 19.7 | -9.3
O=C(Cn1c(=O)oc2ccccc21)NCCc1ccccc1Cl | -5.6 | 4.3 | 10.6 | -2.7 | -4.4 | -22.2
Cc1ccc(CNC(=O)CCS(=O)(=O)c2ccc(Br)s2)o1 | -15.5 | 10.8 | 0.0 | -1.6 | -2.7 | 13.9
Oc1ccc(Nc2nc(-c3ccccc3)nc3ccccc23)cc1 | 7.1 | -7.4 | -5.5 | 6.1 | -6.2 | -2.4
CN(C)C(=O)CSc1nnc2sc3ccccc3n12 | -19.1 | 5.9 | -4.0 | 3.8 | -4.8 | -1.3
O=C(NNC1=Nc2cc([N+](=O)[O-])ccc2OC1)c1ccccc1Cl | -5.9 | 286.0 | -10.5 | -7.9 | 2.2 | 14.7
C/C=C/C(=O)N1CC2(CC(c3cccc(NC(=O)CCCCC)c3)=NO2)C[C@H]1C(N)=O (some centres undefined) | nt | nt | -1.3 | nt | 3.3 | 0.1
Cc1c(Cl)c(-c2n[nH]c(=S)n2Cc2ccco2)nn1C | 10.2 | -5.3 | -7.4 | 1.9 | 2.0 | 80.2*
CCOCc1cnc(C)nc1NCC(=O)c1c(C)n(C)c2ccc(OC)cc12 | 2.8 | nt | -5.4 | nt | -1.3 | 92.3*
O=C(O)c1ccc(-n2c(-c3cc(C4CC4)[nH]n3)n[nH]c2=S)cc1 | 9.1 | -5.5 | 3.4 | ? | 0.3 | 63.1*
CCNC(=S)NNC(=O)Nc1ccccc1 | -11.1 | -15.7 | 0.5 | 1.5 | 9.7 | 78.9*
O=C(O)c1cc(N2CCCCC2)ccn1 | -16.5 | nt | nt | nt | nt | nt
COc1ccccc1NC(=O)COC(=O)C1CCN(/C=C/C(=O)C(F)(F)F)CC1 | -10.6 | 6.4 | 6.6 | 2.3 | 5.9 | 2.6
CCCCCNC(=O)CC1Nc2c3ccccc3nc(=S)n2C1=O (centres undefined) | 13.7 | 13.9 | -7.0 | -1.1 | 1.8 | 65.1*
O=C(CN1CCCC1)NN=C(c1ccccc1)c1ccccc1 | 8.9 | 391.9* | 0.1 | 5.2 | -36.2 | 28.2
Cc1cc(C)n(-c2ccc(NC(=O)C3CCN(Cc4ccccn4)CC3)cc2)n1 | 6.8 | 226.1 | 15.2 | -4.2 | -19.6 | 34.4
CCOc1ccc2[nH]c(=O)c(CN(C(=O)N3CCOCC3)C3CC3)cc2c1 | nt | nt | -8.2 | nt | nt | -4.2
N#C/C(=C\c1c[nH]c2ccccc12)C(=O)NC1CCCC1 | 8.5 | 34.5 | -2.2 | 8.4 | -19.6 | 34.0
CCOc1cc(Cl)c(S(=O)(=O)NCCCn2ccnc2)cc1Cl | -14.0 | 356.0* | -6.6 | 1.9 | 7.6 | nt
O=[N+]([O-])c1cc2c(c(CSc3nnc4ccccn34)c1)OCOC2 | -8.2 | 13.9 | -4.4 | 3.0 | 8.1 | 0.7
Cc1cc(C)c2[nH]c(=S)cc(C)c2c1 | -3.0 | -5.2 | -5.2 | -0.5 | -25.8 | 104.3*
CCC1CCCCN1CCCNC(=O)CS(=O)(=O)Cc1nc(-c2cccc(OC)c2)oc1C (centres undefined) | 2.9 | 2.6 | -5.8 | 8.4 | 2.3 | 15.9
CC(C)C1Cc2c(C#N)c(N)sc(=S)c2CO1 (centres undefined) | -10.0 | -12.9 | -11.0 | 3.4 | -15.6 | 88.6*
CCc1ccc(-c2csc(NC(=O)C3=COCCO3)n2)cc1 | -10.1 | 69.1 | nt | 1.9 | nt | nt
SMILES | PvdQ acylase | Mot1-301 SUMO | p-CIP stab down | HDAC3 inhib | JMJD2C inh | PHOSPHO1 block
CC(C)Cn1c(-c2ccco2)n[nH]c1=S | -14.5 | 1.9 | -0.3 | ? | 6.1 | 80.4*
CC1=NN2C(=N)/C(=C\c3ccc(SCc4ccccc4)o3)C(=O)N=C2S1 | -15.1 | 23.0 | -8.2 | -2.0 | 0.9 | 94.1*
O=C1C2C(C(=O)N1Cc1ccco1)C1C=CC2C12CC2 (centres undefined) | 86.6* | -12.4 | -4.0 | -9.3 | 4.0 | 34.6
Cc1ccc(S(=O)(=O)NC(CC(C)C)C(=O)Oc2ccc3c4c(c(=O)oc3c2)CCC4)cc1 (centres undefined) | 7.7 | 3.3 | -4.7 | -20.3 | -1.0 | 60.5*
Cc1ccc(-n2c(C)cc(/C=N/Nc3ccc([N+](=O)[O-])cn3)c2C)cc1 | -10.1 | -9.1 | -21.7 | 12.2 | 6.4 | 101.1*
O=C(COC(=O)C1(c2ccccc2F)CCCC1)NC1CCS(=O)(=O)C1 (centres undefined) | -5.2 | 297.9* | -5.6 | 5.2 | 9.2 | -3.3
CC1CN(S(=O)(=O)c2cccc(C(=O)OCC(=O)N3CCCCCC3)c2)CC(C)O1 (centres undefined) | -9.0 | 9.3 | nt | -9.2 | 7.9 | nt
O=c1c2c(-c3cccs3)csc2[nH]c(=S)n1-c1ccccc1 | -12.9 | -2.3 | 0.8 | 5.0 | -2.8 | 67.1*
Cc1ccc(N2CC(NS(=O)(=O)c3cccs3)CC2=O)cc1 (centres undefined) | -12.0 | 11.7 | nt | 3.3 | -19.0 | nt
CCn1c(=S)[nH]c2ccccc21 | -11.1 | 0.0 | -10.9 | -1.2 | -1.2 | 71.2*
C=CCn1c(N)c(C(=O)NCC2CCCO2)sc1=S (centres undefined) | -8.5 | -6.2 | -8.7 | 1.9 | -4.1 | 24.7
O=C(c1cccs1)n1nc(-c2ccco2)nc1SCc1ccccc1 | nt | -4.7 | -3.9 | 65.3* | 4.9 | 8.6
O=[N+]([O-])c1cc(C(F)(F)F)ccc1NC1CCN(Cc2ccccc2)C1 (centres undefined) | -5.7 | 262.2* | -18.7 | 9.7 | 0.7 | 4.5
S=c1[nH]nc(-c2ccco2)n1Cc1ccccc1 | -0.2 | 2.7 | -6.7 | 6.3 | -3.6 | 79.3*
O=C(Nc1nccs1)c1ccc(S(=O)(=O)N2CCCCC2)cc1 | -7.7 | -6.6 | -2.5 | 3.9 | 8.3 | 25.6
COc1ccc([N+](=O)[O-])cc1NC(=O)COC(C)=O | -13.1 | -9.1 | -2.4 | 9.1 | -13.7 | 64.7*
Cc1ccc(/C=C2\SC(=S)N(CC3CCCO3)C2=O)o1 (centres undefined) | -12.0 | 7.8 | -23.3 | 5.6 | 22.0 | 76.8*
C=C(C)CSc1nnc([C@@H]2CCCN2)o1 | -3.0 | -4.1 | 5.6 | -0.1 | -6.0 | 37.0
c1ccc(-c2nccc(-c3ccco3)n2)nc1 | 0.6 | -8.8 | -4.7 | 0.3 | -8.6 | 25.6
C=CCN(CC=C)C(=O)COC(=O)c1ccc(Sc2ncn[nH]2)c([N+](=O)[O-])c1 | -40.5 | -5.4 | -7.1 | -9.5 | 35.6 | 44.8
Cc1nc(S(=O)(=O)Nc2ccccc2C(=O)NCC2CC2)cn1C | -8.1 | 4.9 | -2.5 | -3.4 | -1.0 | 62.7*
COC(=O)c1ccc(C(=O)OC)c(NC(=O)CSc2cccc[n+]2[O-])c1 | -6.1 | 6.3 | 11.7 | 10.6 | -3.5 | 86.9*
Nc1cccc(C(=O)NCCNC(=O)c2cccc(N)c2)c1 | -15.7 | 5.0 | -6.5 | nt | 3.4 | 18.7
COC(=O)c1ccc(NC(=S)N2CCN(C)CC2)cc1 | -0.6 | nt | 10.1 | ? | -1.9 | -0.3
